Targets with a hit are over-represented here; the source holds about 7,900 in all. About 0.6% of all pairs of compound and target were hits.
These targets were tested with Cc1sc2c(c1C)C(c1ccc(Cl)cc1)=N[C@@H](CC(=O)OC(C)(C)C)c1nnc(C)n1-2 (assay: log2 fold change, soluble protein after heating vs DMSO (PISA); higher = thermal stabilisation; K562 cells, 10 uM, 30 min; active = over 0.2 and 3.5 SD of the protein, either way, in both replicates (recomputed)).
Procedure, shortened: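 K562 cells at 2×10^6 cells/mL were treated with 10 μM compound for 30 min. Aliquots were heated for 3 min across 48°C-58°C, pooled, and extracted in PBS with 0.5% NP-40 at 4°C; soluble protein was the supernatant after 21,000xg for 90 min. Soluble protein was quantified by TMTpro 16plex LC-MS/MS with channel sums equalised, and reported as log2 fold change in thermal stability against DMSO controls, with values from duplicates.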

UniProt Q8NEB9, sequence (Q8NEB9 whole entry, looked up): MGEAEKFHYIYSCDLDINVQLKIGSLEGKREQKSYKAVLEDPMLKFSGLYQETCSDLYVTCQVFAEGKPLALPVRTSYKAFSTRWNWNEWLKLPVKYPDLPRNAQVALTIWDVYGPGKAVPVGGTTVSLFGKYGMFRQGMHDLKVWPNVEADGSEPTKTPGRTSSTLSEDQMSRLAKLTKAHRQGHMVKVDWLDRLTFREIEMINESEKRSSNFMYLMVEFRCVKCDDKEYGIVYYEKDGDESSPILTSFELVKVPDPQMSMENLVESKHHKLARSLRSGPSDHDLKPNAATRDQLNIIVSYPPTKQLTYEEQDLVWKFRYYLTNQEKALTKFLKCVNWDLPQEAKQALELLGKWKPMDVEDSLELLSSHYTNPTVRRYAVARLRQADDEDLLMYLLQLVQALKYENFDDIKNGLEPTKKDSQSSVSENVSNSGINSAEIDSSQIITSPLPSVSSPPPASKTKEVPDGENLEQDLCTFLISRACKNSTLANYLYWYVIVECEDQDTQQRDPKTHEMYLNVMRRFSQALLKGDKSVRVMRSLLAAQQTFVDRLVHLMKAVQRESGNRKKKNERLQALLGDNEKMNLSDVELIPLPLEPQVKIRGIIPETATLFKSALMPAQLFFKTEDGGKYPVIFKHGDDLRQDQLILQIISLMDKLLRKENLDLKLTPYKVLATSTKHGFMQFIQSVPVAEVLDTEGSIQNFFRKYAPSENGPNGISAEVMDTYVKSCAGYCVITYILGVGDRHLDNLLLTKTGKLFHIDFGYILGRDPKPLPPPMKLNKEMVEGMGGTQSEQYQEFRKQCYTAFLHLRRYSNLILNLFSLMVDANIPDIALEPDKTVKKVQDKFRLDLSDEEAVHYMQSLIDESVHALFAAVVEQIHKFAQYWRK
UniProt Q8NBL1, sequence (Q8NBL1 whole entry, looked up): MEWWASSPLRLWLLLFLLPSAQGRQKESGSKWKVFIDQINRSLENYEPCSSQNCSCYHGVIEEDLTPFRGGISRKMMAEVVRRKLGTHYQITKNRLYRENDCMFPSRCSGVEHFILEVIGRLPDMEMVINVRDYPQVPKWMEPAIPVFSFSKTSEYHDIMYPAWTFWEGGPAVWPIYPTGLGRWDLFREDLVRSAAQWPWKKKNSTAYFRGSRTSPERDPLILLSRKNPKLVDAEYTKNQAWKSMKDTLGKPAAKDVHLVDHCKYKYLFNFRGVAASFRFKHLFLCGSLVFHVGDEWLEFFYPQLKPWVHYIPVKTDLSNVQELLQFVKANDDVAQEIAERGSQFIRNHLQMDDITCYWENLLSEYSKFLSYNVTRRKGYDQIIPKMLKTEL
UniProt O15305, sequence (O15305 whole entry, looked up): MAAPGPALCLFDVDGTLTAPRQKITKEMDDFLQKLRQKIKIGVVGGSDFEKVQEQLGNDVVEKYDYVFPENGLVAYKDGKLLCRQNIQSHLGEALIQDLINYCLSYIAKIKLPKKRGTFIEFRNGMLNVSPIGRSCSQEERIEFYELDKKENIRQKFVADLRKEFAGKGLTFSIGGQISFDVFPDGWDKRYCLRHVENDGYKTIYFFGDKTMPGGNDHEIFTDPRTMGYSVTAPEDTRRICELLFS
UniProt O14974, sequence (O14974 whole entry, looked up): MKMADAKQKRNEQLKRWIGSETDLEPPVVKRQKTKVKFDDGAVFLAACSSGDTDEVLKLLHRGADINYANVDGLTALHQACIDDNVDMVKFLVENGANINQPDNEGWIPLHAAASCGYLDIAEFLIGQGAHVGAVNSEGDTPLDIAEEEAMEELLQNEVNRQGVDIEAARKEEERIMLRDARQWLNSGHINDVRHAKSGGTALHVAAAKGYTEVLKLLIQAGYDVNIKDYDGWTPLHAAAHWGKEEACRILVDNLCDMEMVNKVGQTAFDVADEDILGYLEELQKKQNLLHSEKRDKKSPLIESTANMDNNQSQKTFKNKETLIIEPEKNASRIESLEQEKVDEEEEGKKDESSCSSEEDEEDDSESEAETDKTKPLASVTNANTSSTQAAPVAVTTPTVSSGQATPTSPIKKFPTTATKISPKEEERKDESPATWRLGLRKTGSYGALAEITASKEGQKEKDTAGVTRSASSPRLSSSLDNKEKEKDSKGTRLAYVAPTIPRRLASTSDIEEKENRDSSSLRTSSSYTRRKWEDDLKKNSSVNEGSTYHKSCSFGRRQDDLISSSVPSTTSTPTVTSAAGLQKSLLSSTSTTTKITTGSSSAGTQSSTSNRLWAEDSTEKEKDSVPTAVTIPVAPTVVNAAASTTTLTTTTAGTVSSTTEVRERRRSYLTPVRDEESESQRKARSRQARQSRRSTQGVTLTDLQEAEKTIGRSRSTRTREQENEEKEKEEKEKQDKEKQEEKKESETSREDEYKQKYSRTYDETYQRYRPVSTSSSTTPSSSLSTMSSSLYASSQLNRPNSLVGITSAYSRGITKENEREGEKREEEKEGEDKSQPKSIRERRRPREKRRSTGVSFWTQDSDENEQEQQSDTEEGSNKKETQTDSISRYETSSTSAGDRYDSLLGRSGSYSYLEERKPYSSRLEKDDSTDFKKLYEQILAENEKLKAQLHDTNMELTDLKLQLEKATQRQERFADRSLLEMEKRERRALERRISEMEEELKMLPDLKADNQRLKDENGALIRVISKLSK
UniProt Q93096, sequence (Q93096 whole entry, looked up): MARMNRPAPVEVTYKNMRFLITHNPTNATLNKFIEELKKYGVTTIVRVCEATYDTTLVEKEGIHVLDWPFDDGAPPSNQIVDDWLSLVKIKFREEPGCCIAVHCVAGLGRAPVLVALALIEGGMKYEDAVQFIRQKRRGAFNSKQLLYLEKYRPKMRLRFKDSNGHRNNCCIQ
UniProt Q9NP80, sequence (Q9NP80 whole entry, looked up): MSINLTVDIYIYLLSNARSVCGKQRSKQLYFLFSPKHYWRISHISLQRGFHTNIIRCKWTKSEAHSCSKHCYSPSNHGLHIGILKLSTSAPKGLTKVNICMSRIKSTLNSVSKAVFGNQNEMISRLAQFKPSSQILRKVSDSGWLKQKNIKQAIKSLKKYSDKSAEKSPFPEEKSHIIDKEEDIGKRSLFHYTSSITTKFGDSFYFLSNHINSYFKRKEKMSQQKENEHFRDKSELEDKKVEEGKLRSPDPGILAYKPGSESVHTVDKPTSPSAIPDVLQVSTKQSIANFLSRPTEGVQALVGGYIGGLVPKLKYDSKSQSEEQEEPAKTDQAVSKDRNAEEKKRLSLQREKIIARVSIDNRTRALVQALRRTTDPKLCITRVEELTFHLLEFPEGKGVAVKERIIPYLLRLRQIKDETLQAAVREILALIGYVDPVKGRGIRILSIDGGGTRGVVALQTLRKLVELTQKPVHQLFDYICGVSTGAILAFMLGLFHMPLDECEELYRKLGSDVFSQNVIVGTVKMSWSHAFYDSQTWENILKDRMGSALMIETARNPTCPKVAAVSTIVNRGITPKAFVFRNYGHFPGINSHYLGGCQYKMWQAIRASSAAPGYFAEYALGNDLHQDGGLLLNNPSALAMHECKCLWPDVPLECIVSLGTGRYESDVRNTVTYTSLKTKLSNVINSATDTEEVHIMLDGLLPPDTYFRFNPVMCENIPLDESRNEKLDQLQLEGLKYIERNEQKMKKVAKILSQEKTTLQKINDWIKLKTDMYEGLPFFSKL
UniProt Q15185, sequence (Q15185 whole entry, looked up): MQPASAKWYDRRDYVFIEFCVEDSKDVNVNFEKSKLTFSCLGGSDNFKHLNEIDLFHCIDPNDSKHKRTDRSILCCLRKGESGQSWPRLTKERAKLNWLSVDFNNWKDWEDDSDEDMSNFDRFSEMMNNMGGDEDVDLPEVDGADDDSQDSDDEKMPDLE
UniProt Q9Y5K3, sequence (Q9Y5K3 whole entry, looked up): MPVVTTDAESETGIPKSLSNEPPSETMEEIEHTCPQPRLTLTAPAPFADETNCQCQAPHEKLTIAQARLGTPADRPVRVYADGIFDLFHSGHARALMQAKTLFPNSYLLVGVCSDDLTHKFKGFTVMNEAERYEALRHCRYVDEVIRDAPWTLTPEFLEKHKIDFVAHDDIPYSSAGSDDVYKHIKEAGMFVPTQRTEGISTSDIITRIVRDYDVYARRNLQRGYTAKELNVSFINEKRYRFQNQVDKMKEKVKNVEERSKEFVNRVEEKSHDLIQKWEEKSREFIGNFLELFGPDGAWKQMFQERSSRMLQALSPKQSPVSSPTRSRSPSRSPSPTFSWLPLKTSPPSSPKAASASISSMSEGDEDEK
UniProt Q9UHX1, sequence (Q9UHX1 whole entry, looked up): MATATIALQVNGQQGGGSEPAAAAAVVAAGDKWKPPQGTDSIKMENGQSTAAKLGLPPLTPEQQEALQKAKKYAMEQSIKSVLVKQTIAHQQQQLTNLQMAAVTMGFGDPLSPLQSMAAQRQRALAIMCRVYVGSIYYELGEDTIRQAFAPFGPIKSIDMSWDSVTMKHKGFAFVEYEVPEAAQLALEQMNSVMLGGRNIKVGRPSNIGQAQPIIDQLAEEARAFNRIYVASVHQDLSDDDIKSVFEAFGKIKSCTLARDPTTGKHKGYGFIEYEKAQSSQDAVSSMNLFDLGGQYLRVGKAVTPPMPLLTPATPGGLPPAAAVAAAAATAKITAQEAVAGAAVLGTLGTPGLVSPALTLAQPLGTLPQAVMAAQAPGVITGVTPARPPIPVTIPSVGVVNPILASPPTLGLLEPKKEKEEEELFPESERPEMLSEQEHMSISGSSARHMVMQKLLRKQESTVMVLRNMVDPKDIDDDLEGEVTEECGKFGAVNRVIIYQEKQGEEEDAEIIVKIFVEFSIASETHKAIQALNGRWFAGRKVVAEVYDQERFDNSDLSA
UniProt P54619, sequence (P54619 whole entry, looked up): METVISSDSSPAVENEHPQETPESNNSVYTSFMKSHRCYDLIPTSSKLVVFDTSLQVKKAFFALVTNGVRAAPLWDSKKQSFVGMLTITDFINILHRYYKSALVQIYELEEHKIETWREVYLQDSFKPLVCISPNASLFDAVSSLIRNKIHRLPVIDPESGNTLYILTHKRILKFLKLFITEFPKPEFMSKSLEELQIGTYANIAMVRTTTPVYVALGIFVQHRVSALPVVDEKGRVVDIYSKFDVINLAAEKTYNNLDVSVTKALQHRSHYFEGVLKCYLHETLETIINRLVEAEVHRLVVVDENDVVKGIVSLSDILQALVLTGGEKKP

Target | log2 fold change
PPP1R12A (UniProt O14974) | 0.035 (inactive)
PUF60 isoform 2 (UniProt Q9UHX1) | -0.146 (inactive)
PTGES3 (UniProt Q15185) | -0.046 (inactive)
PMM2 (UniProt O15305) | 0.06 (inactive)
POLR2A (UniProt P24928) | 0.17 (inactive)
PTRH2 (UniProt Q9Y3E5) | -0.106 (inactive)
PIK3C3 (UniProt Q8NEB9) | 0.009 (inactive)
PRKAG1 isoform 3 (UniProt P54619) | -0.011 (inactive)
POLR2K (UniProt P53803) | 0.032 (inactive)
PCYT1A (UniProt P49585) | -0.012 (inactive)
PPIL2 (UniProt Q13356) | -0.019 (inactive)
PTP4A1 (UniProt Q93096) | 0.001 (inactive)
PIP4P1 isoform 2 (UniProt Q86T03) | -0.002 (inactive)
PCLAF (UniProt Q15004) | 0.02 (inactive)
PBX2 (UniProt P40425) | 0.051 (inactive)
POLR2E (UniProt P19388) | 0.054 (inactive)
PNPLA8 (UniProt Q9NP80) | -0.006 (inactive)
POM121 (UniProt Q96HA1) | 0.054 (inactive)
PDLIM7 (UniProt Q9NR12) | -0.023 (inactive)
PRKACA (UniProt P17612) | -0.009 (inactive)
POGLUT1 (UniProt Q8NBL1) | 0.07 (inactive)
PCYT1B (UniProt Q9Y5K3) | 0.042 (inactive)
PIP4K2B (UniProt P78356) | -0.038 (inactive)
